# Compound activity (PubChem BioAssay)
# A selection: hits, their analogues and other compounds. The true share with any hit is near 6.8%.
# T cruzi growth-1: inhibitors of T. cruzi proliferation; T. cruzi beta-gal in NIH3T3, GalScreen luminescence, 90 h; inhibition, % at 8.34 µM; 5.9% of 77,000 active;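 active = mean inhibition above about 93%, with at least 55% of replicates each passing it, limit read from the data, passing the limit was not always enough; inconclusive = only one of those two conditions holds; inactive = neither condition holds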
# Pf Dd2 growth: blocks growth of Plasmodium falciparum Dd2 parasites. P. falciparum Dd2 growth, SYBR Green, 72 h; stronger effect = lower value. activity change, % at 10 µM. 2.3% of 94,000 active; in the data active = activity change below about -80%; inconclusive = no clear call, values can overlap the other calls
# C diff HTS: inhibitors of Clostridium difficile growth; Clostridium difficile clinical isolate growth, OD600, 24 h; stronger effect = lower value; growth activity, negative = inhibition, % at 16 µg/mL (by protocol); 0.25% of 86,000 active;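 active = mean growth activity at or below -80% and every replicate also at or below -80%; inconclusive = mean at or below -80% but some replicate above -80%; inactive = mean growth activity above -80%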;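 also: 0% = DMSO wells and -100% = levofloxacin 16 µg/mL wells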
# T cruzi growth-2: blocks T. cruzi growth in NIH3T3 host cells; shares compounds with T cruzi growth-1; AID 651739; 72% of 5,600 active; T. cruzi beta-gal in NIH3T3, GalScreen luminescence, 90 h; inhibition, % at 8.35 µM;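 active = mean replicate inhibition above about 95% and at least 55% of replicates individually reaching it, limit read from the data; inconclusive = only one of the two criteria is met; inactive = neither criterion is met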
# T cruzi growth-3: Trypanosoma cruzi proliferation inhibition. 21% of 5,600 active. T. cruzi beta-gal in NIH3T3, GalScreen luminescence, 90 h. AID 651740. inhibition, % at 2.09 µM. shares compounds with T cruzi growth-1;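 active = mean inhibition above about 95%, with at least 55% of replicates also reaching it, limit read from the data; inconclusive = meets just one of the two conditions; inactive = meets neither condition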;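 also: plate controls were neutral control median for no effect and positive control median for full effect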
# NIH3T3 tox: NIH/3T3 (mouse) viability loss. shares compounds with T cruzi growth-1. NIH/3T3 viability, CellTiter-Glo ATP luminescence, 90 h. cytotoxicity (signal decrease), % at 8.35 µM. 14% of 5,600 active;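 active = mean signal decrease across replicates above about 35% based on untreated-well scatter, with enough replicates individually passing, limit read from the data; inconclusive = no rule stated though some were filed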;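 also: 0% = median of neutral control wells and 100% = median of positive control wells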
# NIH3T3 tox 2: kills mouse NIH/3T3 fibroblasts; shares compounds with T cruzi growth-1; AID 651744; NIH/3T3 viability, CellTiter-Glo ATP luminescence, 90 h; inhibition, % at 24.9 µM; 56% of 5,600 active;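 active = mean loss of cell viability signal at or above a set limit, and enough replicates individually reaching it; inconclusive = meets only the mean limit or only the replicate share; inactive = meets neither condition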;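 also: 0% = median of neutral control wells and 100% = median of positive control wells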
# The depositor's hits bear a star; ? = inconclusive; · = no result given; + = active, no number.
SMILES,T cruzi growth-1,Pf Dd2 growth,C diff HTS,T cruzi growth-2,T cruzi growth-3,NIH3T3 tox,NIH3T3 tox 2
C[C@@H]1CN([C@H](C)CO)S(=O)(=O)c2ccc(-c3cncnc3)cc2O[C@@H]1CN(C)C(=O)C1CC1,32,28,11,·,·,·,·
Cn1cnc(S(=O)(=O)N2C[C@H](O)COC[C@H]3O[C@@H](CC(=O)N4CCN(c5ccccc5)CC4)CC[C@@H]32)c1,-94,18,1,·,·,·,·
C[C@@H]1CCCCO[C@@H](CN(C)Cc2ccc(Cl)c(Cl)c2)[C@@H](C)CN([C@H](C)CO)C(=O)c2cc(NC(=O)c3ccccc3)ccc2O1,96*,-14,5,114*,49,5,14
CCN1[C@@H]2c3ccc(-c4ccccc4)c(=O)n3C[C@H]1[C@H](CO)[C@H]2C(=O)Nc1ccccc1,99*,11,-2,62,1,8,13
C[C@@H]1CN([C@H](C)CO)S(=O)(=O)c2ccc(C3=CCCCC3)cc2O[C@H]1CN(C)C(=O)Cc1ccncc1,100*,-79,-2,103*,66,28,36*
C[C@H]1CN([C@@H](C)CO)C(=O)Cc2cc(NC(=O)Nc3cccc4ccccc34)ccc2O[C@@H]1CN(C)Cc1ccccc1,90,-28,2,·,·,·,·
CCNC(=O)Nc1ccc2c(c1)C(=O)N(C)[C@H]1CC[C@H](CC(=O)NCc3ccccc3F)O[C@@H]1CO2,1,-17,0,·,·,·,·
CC(=O)N1[C@H](CO)[C@H](c2ccc(-c3cccnc3)cc2)[C@H]1CNC(=O)C1CCC1,·,21,0,·,·,·,·
OC[C@H]1[C@H](c2ccc(C#CC3(O)CCCC3)cc2)[C@H]2CN(Cc3cccnc3)CCCCN21,85,-4,-5,·,·,·,·
CCCNC(=O)C[C@@H]1CC[C@@H]2[C@@H](COc3ccc(NC(=O)c4cscn4)cc3C(=O)N2C)O1,15,9,-4,·,·,·,·
CN(C)C(=O)c1ccc(-c2ccc3c(c2)[C@@H]2[C@@H](CCN2C(=O)Cc2ccccn2)[C@H](CO)N3C)cc1,104*,-67,3,104*,62,-23,5
COc1ccccc1NC(=O)N1C[C@@H](O)COC[C@H]2O[C@H](CC(=O)NCCc3ccncc3)CC[C@@H]21,7,·,3,·,·,·,·
Cc1noc(C)c1NC(=O)N(C)C[C@@H]1Oc2c(NC(=O)Nc3ccc(C(F)(F)F)cc3)cccc2C(=O)N([C@@H](C)CO)C[C@H]1C,98,-5,·,·,·,·,·
N#C[C@H]1[C@H](c2ccc(-c3cccc(F)c3)cc2)[C@H](CO)N1S(=O)(=O)c1cccc(F)c1,96*,-37,7,108*,75,37*,57*
C[C@H]1CN([C@@H](C)CO)S(=O)(=O)c2ccc(-c3ccncc3)cc2O[C@@H]1CN(C)C(=O)Nc1ccc(C(F)(F)F)cc1,102*,-63,1,104*,85,29,79*
C[C@H](CO)N1C[C@H](C)[C@H](CN(C)Cc2ccccc2)OCCCC[C@H](C)Oc2ccc(NC(=O)Nc3ccc(F)cc3)cc2C1=O,?,4,17,97*,114*,23,104*
COc1ccc(NC(=O)Nc2cccc3c2O[C@@H](CN(C)Cc2ccc(C(=O)O)cc2)[C@@H](C)CN([C@H](C)CO)C3=O)cc1,102*,1,2,-19,-18,6,-10
C[C@@H]1CCCCO[C@@H](CN(C)Cc2ccc(C(F)(F)F)cc2)[C@@H](C)CN([C@H](C)CO)C(=O)c2cc(NC(=O)Cc3ccccc3)ccc2O1,89,1,·,·,·,·,·
C[C@@H]1CN([C@@H](C)CO)S(=O)(=O)c2ccc(C3=CCCCC3)cc2O[C@H]1CN(C)CC1CCCC1,123*,-37,5,102*,73,120*,106*
CC(C)C#Cc1cnc2c(c1)C(=O)N([C@@H](C)CO)C[C@H](C)[C@H](CN(C)C(=O)Nc1ccc(F)cc1)O2,102*,-34,12,46,40,30,?
Cc1noc(C)c1NC(=O)N[C@H]1C=C[C@@H](CC(=O)NCCCN(C)C)O[C@@H]1CO,5,9,-2,·,·,·,·
C[C@@H]1CCCCO[C@@H](CN(C)S(=O)(=O)c2ccc(Cl)cc2)[C@@H](C)CN([C@H](C)CO)C(=O)c2cc(NC(=O)C3CCCCC3)ccc2O1,-11,-79,8,·,·,·,·
Cc1noc(C)c1S(=O)(=O)N(C)C[C@H]1OCCCC[C@@H](C)Oc2ccc(NC(=O)Nc3ccccc3)cc2C(=O)N([C@H](C)CO)C[C@@H]1C,·,-20,3,·,·,·,·
O=C(C[C@H]1CC[C@H](NC(=O)c2ccccn2)[C@H](CO)O1)NCc1cc(F)cc(F)c1,4,-12,-2,·,·,·,·
N#Cc1cccc(-c2ccc3c(c2)[C@H]2[C@H](CCN2S(=O)(=O)c2cccc(F)c2)[C@@H](CO)N3)c1,?,10,37,106*,48,46*,51*
SMILES,T cruzi growth-1,Pf Dd2 growth,C diff HTS,T cruzi growth-2,T cruzi growth-3,NIH3T3 tox,NIH3T3 tox 2
CN1[C@@H]2c3ccc(-c4ccc(F)cc4)c(=O)n3C[C@@H]2[C@@H](CO)[C@@H]1C(=O)Nc1ccccc1,+,·,-3,-21,-34,-27,-5
C[C@@H]1CCCCO[C@@H](CN(C)Cc2ccncc2)[C@@H](C)CN([C@@H](C)CO)C(=O)c2cc(NC(=O)Nc3cccc4ccccc34)ccc2O1,94,-13,11,·,·,·,·
CC(C)NC(=O)N(C)C[C@@H]1Oc2cc(-c3ccccc3F)ccc2S(=O)(=O)N([C@@H](C)CO)C[C@H]1C,-8,·,-14,·,·,·,·
CN(C)C(=O)c1cccc(-c2ccc3c(c2)[C@@H]2[C@@H](CCN2C(=O)c2ccccc2F)[C@H](CO)N3)c1,101*,-31,3,101*,64,15,-18
C[C@H](CO)N1C[C@H](C)[C@H](CN(C)S(=O)(=O)c2cn(C)cn2)Oc2ccc(NC(=O)c3ccncc3)cc2CC1=O,·,8,0,·,·,·,·
C[C@@H]1CN([C@@H](C)CO)S(=O)(=O)c2ccc(-c3ccccc3F)cc2O[C@H]1CN(C)C,114*,-18,4,54,17,23,77*
COc1ccc(NC(=O)Nc2cccc3c2O[C@H](CN(C)Cc2ccc(C(=O)O)cc2)[C@H](C)CN([C@@H](C)CO)C3=O)cc1,2,15,0,·,·,·,·
